Only some compounds are listed: those with a hit (about 1.8% of all), similar ones and a draw of the others.
Fam108B inh = blocks mouse Fam108B hydrolase in RBBP9 counter-screen. inhibition, % at 9.51 µM. AID 1947. recombinant Fam108B, FP-Rh probe fluorescence polarization. 300,000 compounds, 0.33% hits;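 active = inhibition above the screen mean inhibition plus 3 SD, computed separately per campaign, cut at about 18% in these data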;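 note: inhibitors lower polarization as less probe binds the enzyme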
LYPLA2 counter = blocks human lysophospholipase 2, a PME1 counter-screen | recombinant LYPLA2, FP-Rh probe fluorescence polarization | inhibition, % at 5.9 µM | 320,000 compounds, 0.38% hits;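 active = inhibition above the screen-wide mean plus 3 SD, limit set per campaign, cut at about 26% in these data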;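 note: 0% = LYPLA2 with DMSO and 100% = wells lacking LYPLA2 enzyme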
Target sequence (O95372 whole entry, looked up): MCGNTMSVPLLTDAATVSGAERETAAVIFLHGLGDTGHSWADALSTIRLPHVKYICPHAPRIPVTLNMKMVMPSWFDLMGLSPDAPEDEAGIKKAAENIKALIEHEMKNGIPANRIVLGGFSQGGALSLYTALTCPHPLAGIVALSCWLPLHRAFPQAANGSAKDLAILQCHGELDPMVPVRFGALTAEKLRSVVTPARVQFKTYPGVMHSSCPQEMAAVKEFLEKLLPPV
PME-1 inh = PME-1 (human) inhibition | inhibition, % at 5.9 µM | Q9Y570 | 320,000 compounds, 0.53% hits | recombinant PME-1, FP-Rh probe fluorescence polarization;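 active = inhibition above the campaign mean of all compounds plus 3 SD, cut at about 26% in these data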;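 note: competitive labeling of PME-1 active site by serine hydrolase directed probe; 0% = PME-1 with DMSO and 100% = wells lacking PME-1 enzyme; inhibitors block probe labeling so polarization falls and inhibition rises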
GSTO1 counter = GSTO1 inhibition, counter-screen for RBBP9 inhibitors | inhibition, % at 5.96 µM | AID 1974 | 300,000 compounds, 1.1% hits | recombinant GSTO1, activity-based probe fluorescence polarization;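 active = inhibition above the campaign mean inhibition plus 3 SD, cut at about 35% in these data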;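 note: 0% = GSTO1-1 with DMSO and 100% = wells lacking GSTO1-1 enzyme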
Target sequence (P78417 whole entry, looked up): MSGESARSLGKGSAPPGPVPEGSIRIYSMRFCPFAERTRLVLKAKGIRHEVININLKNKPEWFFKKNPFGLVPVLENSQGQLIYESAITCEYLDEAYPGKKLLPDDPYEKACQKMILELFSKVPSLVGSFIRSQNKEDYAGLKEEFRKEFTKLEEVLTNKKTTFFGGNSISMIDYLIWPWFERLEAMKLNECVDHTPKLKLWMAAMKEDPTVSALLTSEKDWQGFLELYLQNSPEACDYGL
PAD4 FP inh = PAD4 (human) enzyme inhibition. recombinant PAD4, RCA probe fluorescence polarization. inhibition, % at 6.36 µM. AID 485272. 330,000 compounds, 0.41% hits;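 active = percent inhibition above a cutoff equal to the mean of all tested compounds plus 3 SD, cut at about 15% in these data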;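 note: 0% = PAD4 with RCA probe and DMSO and 100% = probe without PAD4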
LYPLA1 inh = blocks human lysophospholipase 1, a PME1 counter-screen; O75608; recombinant LYPLA1, FP-Rh probe fluorescence polarization; inhibition, % at 5.9 µM; 320,000 compounds, 0.16% hits; AID 2174;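 active = inhibition above the mean of all tested compounds plus 3 SD, set per campaign, cut at about 14% in these data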;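 note: inhibitors block serine hydrolase probe labeling of LYPLA1 so polarization falls; 0% = enzyme with DMSO and 100% = wells lacking LYPLA1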
* hit, by the source's call; nt = not tested or not shown.

SMILES	Fam108B inh	LYPLA2 counter	PME-1 inh	GSTO1 counter	PAD4 FP inh	LYPLA1 inh
Cc1[nH]n(-c2ccccc2)c(=O)c1C(=O)c1ccc([N+](=O)[O-])cc1	-3	-3	-2	-7	-19	-1
CCOc1cc(C)c(S(=O)(=O)NC2CC(C)(C)NC(C)(C)C2)cc1C	2	-2	-4	37*	-3	-5
Cc1cccn2c(=O)c3cc(C(=O)NC4CCCC4)sc3nc12	1	-2	0	-2	-7	-4
Nc1c(C(=O)O)ccc2c1C(=O)c1ccccc1C2=O	-1	4	6	-12	-12	3
Cc1ccc2occ(/C=N/NC(N)=S)c(=O)c2c1	-3	-3	0	23	0	-2
O=C1C(=O)c2ccccc2C(O)=C1c1ccccc1F	3	9	0	-5	-5	4
O=C1c2c(O)cc(O)cc2O[C@H](c2ccc(O)c(O)c2)[C@H]1O	2	36*	-2	30	-6	-2
CO/N=C/c1ccc(N2CCOCC2)c([N+](=O)[O-])c1	0	0	-6	9	0	2
CCCSc1nc(N)c(C#N)c(-c2ccc(C)cc2)c1C#N	-3	2	2	0	0	1
COc1ccc(N2CCN(c3ncnc4c3[nH]c3ccccc34)CC2)cc1	13	10	32*	1	-1	5
O=C(NCCc1ccccc1)C(c1cccs1)N(C(=O)CCl)c1ccc(Cl)cc1 (centres undefined)	1	-3	1	103*	14	2
NC(=O)C1Cc2ccccc2CN1C(=O)c1cc(C2CC2)nn1-c1ccccc1 (centres undefined)	nt	nt	nt	nt	4	nt
COc1cc(/C=C2/C(=O)N(c3ccccc3)N=C2C)ccc1OS(=O)(=O)c1ccccc1	10	2	13	36*	36*	-5
CCOc1cc(/C=C/c2ccc3cccc([N+](=O)[O-])c3n2)cc(Cl)c1O	16	2	27*	5	-4	-4
COc1ccccc1C(C)NS(=O)(=O)c1cccs1 (centres undefined)	0	4	-3	-3	97*	2
Oc1c(Br)cc(Br)cc1CNc1cnc2ccccc2c1	4	-3	46*	15	-9	-3
COc1cc([C@@H]2Oc3cc(C4Oc5cc(O)cc(O)c5C(=O)[C@H]4O)ccc3O[C@H]2CO)ccc1O (some centres undefined)	8	50*	-1	18	-4	-3
C/C(=N/Nc1ccnc2cc(Cl)ccc12)c1ccc(N)cc1	6	-9	36*	-1	1	-6
O=C(COc1cccc(Br)c1)Nc1ccc(N2CCOCC2)cc1N1CCOCC1	nt	11	10	nt	8	5
CC(C)N1CC2=C(OC(N)=C(C#N)C2c2cccnc2)/C(=C/c2cccnc2)C1 (centres undefined)	3	16	6	6	16*	9
Cc1c(/C=N/Nc2nc3ccccc3[nH]2)c2ccccc2n1C	8	4	6	-57	-1	-4
CCc1nnc(NC(=O)CSc2sc3c(O)cc(=O)[nH]c3c2C#N)s1	9	-10	-21	48*	-11	-13
Cc1ccc(S(=O)(=O)N2CCN(C(=O)CSCc3ccc(C(C)C)cc3)CC2)cc1	nt	4	-1	nt	3	-1
COc1ccccc1NC(=O)COn1nnc2ccc(S(=O)(=O)N3CCOCC3)cc21	3	5	-7	36*	-2	4
Nc1ccc2nc3c(=O)n(CCc4ccccc4)c(=O)[nH]c3nc2c1	6	7	39*	11	14	6
SMILES	Fam108B inh	LYPLA2 counter	PME-1 inh	GSTO1 counter	PAD4 FP inh	LYPLA1 inh
CCOC(=O)c1sc(NC(=O)c2ccc(Cl)s2)cc1C	-1	0	-6	2	1	-1
Cc1ccc(C(=O)Nc2cccc(C(=O)N/N=C/c3ccc(F)cc3)c2)cc1	-6	-9	-14	-4	0	-3
COc1ccc(Cl)cc1NC(=O)c1[nH]c(C)c(C(C)=O)c1C	1	0	-6	3	9	-1
CC(C)c1ccc2[nH]c(O)c(N=NC(=O)c3cccc(S(=O)(=O)N4CCCCC4)c3)c2c1	8	1	53*	1	-8	-2
Cc1noc(C)c1CSc1nc2ccccc2nc1NS(=O)(=O)c1ccc(Cl)cc1	-6	0	27*	-1	1	-6
CC(=O)NCc1ccc(C(=O)CCl)cc1	-1	-5	-1	50*	4	5
O=[N+]([O-])c1cc(S(=O)(=O)Nc2cccc(C(F)(F)F)c2)ccc1-n1nnc2ccccc21	-4	-10	33*	-43	-2	-6
COc1ccc(C(=O)COC(=O)C2COc3ccccc3O2)cc1F (centres undefined)	nt	nt	nt	nt	1	nt
Nn1c(C2COc3ccccc3O2)n[nH]c1=S (centres undefined)	-4	0	-4	35*	-5	-1
Nc1c(C(=O)Nc2ccc(Br)cc2)sc2nc(-c3ccco3)ccc12	14	-14	36*	0	-16	-22
CCCOc1cc(N)ccc1C(=O)OCCN(CC)CC	-2	1	0	6	-2	2
CC(=O)Oc1c(I)cc(I)cc1C(=O)Nc1ccc(Cl)cc1	-1	-23	61*	-17	3	-13
O=c1oc2c(-c3ccc([N+](=O)[O-])cc3)cc(O)cc2s1	1	3	4	78*	-2	-5
O=C(OCC(=O)c1c[nH]c2ccccc12)c1cccc([N+](=O)[O-])c1	nt	0	6	nt	-1	-7
Cc1ccc(O)c(NC(=O)c2noc(C(C)C)c2[N+](=O)[O-])c1	1	10	7	35*	0	-4
Cc1csc(=O)n1CCC(=O)OCC(=O)Nc1ncc(Cl)cc1Cl	4	2	-3	5	-2	3
Nc1ccc(N2CCCCCC2)cc1	13	9	16	78*	43*	3
CCC(=O)Nc1ccc(N2CCCCC2)cc1	5	-2	1	3	0	1
O=C(CCCCCNC(=O)c1ccccc1)N=Nc1c(O)[nH]c2c(Br)cc(Br)cc12	5	8	15	57*	0	3
COc1ccc(C(=O)C(C)Oc2cccc(NC(=O)c3cccc([N+](=O)[O-])c3)c2)cc1 (centres undefined)	-1	-24	-12	-18	-3	-20
C=CCn1c(N)c(C(=O)OCCC)c2nc3ccccc3nc21	0	1	4	29	-11	-2
O=C(COC(=O)COc1ccc(Cl)cc1Cl)Nc1cccnc1Cl	-1	-3	0	35*	6	-5
O=C(c1ccccc1Sc1c(Cl)cccc1[N+](=O)[O-])N1CCOCC1	5	-5	7	-2	-2	-2
CC(=O)NCc1ccc(C(=O)CCl)s1	-1	-2	-8	78*	1	1

Screening results deposited in PubChem BioAssay by The Scripps Research Institute Molecular Screening Center.
